Laboratory results published in PubChem BioAssay.
Several values for one entry are separate records, joined by “and”; a condition that tells them apart may be missing. Identical values can stand only once. Some compounds were tested as several samples or in several runs, with calls that do not always agree. Activity calls are given as the source filed them. Cut-off read from the data, not from the text of the source: active = fold change permeability below about 0.7 or above about 1.3; inactive = in between.

Assay: modulators of brain endothelial barrier permeability, primary screen, cell-based, FITC-avidin fluorescence, HTS (AID 1963498); note: test concentration not given here
Conditions: actives lie on both sides
With `CCCN1CCC[C@@H]2Cc3nc(N)ncc3C[C@H]21` the fold change permeability was 1.1 (inactive). For `CCCN1CCC[C@@H](c2cccc(O)c2)C1`, the fold change permeability was 1 (inactive). For `CC[C@@H]1C(=O)OC[C@@H]1Cc1cncn1C`, the fold change permeability was 1.3 (active) and 1.2 (inactive). For `CCCN(CCC)C1CCc2ccc(O)cc2C1` (stereo unspecified), the fold change permeability was 1.1 (inactive). With `O=P1(N(CCCl)CCCl)NCCCO1` (stereo unspecified) the fold change permeability was 1 (inactive). With `COC[C@H]1OC(=O)c2coc3c2[C@@]1(C)C1=C(C3=O)C2CCC(=O)[C@@]2(C)C[C@H]1OC(C)=O` (stereo partly specified) the fold change permeability was 1.7 (active). For `Cc1c2ccncc2c(C)c2c1[nH]c1ccccc12`, the fold change permeability was 1.2 (inactive). For `C[C@@H](N)Cc1cnc[nH]1`, the fold change permeability was 0.9 (inactive). For `NN=C(N)N`, the fold change permeability was 1.2 (inactive) and 1 (inactive). With `C[N+](C)(C)CC#CCOC(=O)Nc1cccc(Cl)c1` the fold change permeability was 0.9 (inactive). For `O=[N+]([O-])c1cc(O)c(O)c([N+](=O)[O-])c1`, the fold change permeability was 1 (inactive). With `CC(C)(C)NCC(O)c1ccccc1Cl` (stereo unspecified) the fold change permeability was 0.7 (active). In the case of `NCCc1c[nH]c2ccccc12`, the fold change permeability was 1.4 (active). With `CC(C)(C)c1o[nH]c(=O)c1CC(N)C(=O)O` (stereo unspecified) the fold change permeability was 1.1 (inactive). In the case of `CC[C@@H](CO)NC(=O)[C@@H]1C=C2c3cccc4c3c(cn4C)C[C@H]2N(C)C1`, the fold change permeability was 0.7 (active). For `CN1[C@H]2C[C@H](OC(=O)[C@H](CO)c3ccccc3)C[C@@H]1[C@@H](O)C2`, the fold change permeability was 0.8 (inactive). In the case of `O=[N+]([O-])/C=C/c1ccc2c(c1)OCO2`, the fold change permeability was 1.4 (active). For `Cc1nnc2n1-c1sccc1C(c1ccccc1)=NC2`, the fold change permeability was 1.1 (inactive). In the case of `c1ccc2c(c1)OCC(C1=NCCN1)O2` (stereo unspecified), the fold change permeability was 2.1 (active). With `CCCCc1ccc(C(=O)O)nc1` the fold change permeability was 0.8 (inactive). For `C[N+](C)(C)CC(=O)O`, the fold change permeability was 1 (inactive). With `N[C@@]1(C(=O)O)CC[C@@H](C(=O)O)C1` the fold change permeability was 1 (inactive). For `CC(=O)[C@H]1CCC2C3CC[C@H]4C[C@H](O)CC[C@]4(C)C3CC[C@@]21C` (stereo partly specified), the fold change permeability was 0.9 (inactive). In the case of `CN1C[C@H](CNC(=O)OCc2ccccc2)C[C@@H]2c3cccc4c3c(cn4C)C[C@H]21`, the fold change permeability was 1.4 (active). In the case of `NCCc1c[nH]c2ccc(O)cc12`, the fold change permeability was 1 (inactive). For `C=C(C)[C@H]1CN[C@H](C(=O)O)[C@H]1CC(=O)O`, the fold change permeability was 1.8 (active). In the case of `CC(C)NP(=O)(NC(C)C)OP(=O)(NC(C)C)NC(C)C`, the fold change permeability was 1.1 (inactive). In the case of `COc1ccc2[nH]cc(CCN)c2c1`, the fold change permeability was 0.8 (inactive). In the case of `C[N+](C)(C)CC#CCN1CCCC1=O`, the fold change permeability was 1 (inactive). For `C[N+](C)(C)CCOC(=O)CBr`, the fold change permeability was 1 (inactive). With `NC(=O)CN1CC(O)CC1=O` (stereo unspecified) the fold change permeability was 0.8 (inactive). With `NNC(N)=O` the fold change permeability was 1 (inactive). For `CCCCCN(C)CCC(O)(P(=O)(O)O)P(=O)(O)O`, the fold change permeability was 1.8 (active). With `C[N+]1(C)C2CCC1CC(OC(=O)C(CO)c1ccccc1)C2` (stereo unspecified) the fold change permeability was 1.1 (inactive). In the case of `CC(C)(O)[C@@H]1C2OC(=O)C1[C@]1(O)C[C@H]3O[C@]34C(=O)O[C@H]2[C@]14C` (stereo partly specified) (tested in a mixture with another compound), the fold change permeability was 1.1 (inactive). With `C[N+]1(C)[C@@H]2CC[C@H]1CC(OC(=O)C(CO)c1ccccc1)C2` (stereo partly specified) the fold change permeability was 1 (inactive).
